Outcome and AC50 data for 6 compounds are collected here from PubChem BioAssay (EPA / NIEHS).

Molecules are shown by their SMILES. The source made the active and inactive calls. Rule for the calls: active = hit-call score of the fitted dose curve at least 0.9, where 1 is the maximum; inactive = score below 0.9.

Conditions in all cases: mRNA level, 48 h; actives raise or lower the signal
Read-out in assay [1]: Early growth response protein 1 (EGR1) transcription factor, EGR1 (gene 1958)
As to the kind of experiment: LTEA_HepaRG_EGR1: Life Technologies and Expression Analysis (LTEA) Assay for Early growth response protein 1 (EGR1) transcription factor using HepaRG (AID 2283490). The procedure, abridged:
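HepaRG, 48 h exposure, 8-pt half-log series from 100 uM, 0.5% DMSO vehicle; EGR1 transcript by TaqMan qRT-PCR (Fluidigm array), housekeeping-normalized; bidirectional fit relative to DMSO baseline.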

Read-out in assay [2]: Ezrin (EZR), EZR (gene 7430)
Nature of the assay: LTEA_HepaRG_EZR: Life Technologies and Expression Analysis (LTEA) Assay for Ezrin (EZR) using HepaRG (AID 2283491). The procedure, abridged: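 EZR transcript levels came from Fluidigm qRT-PCR and were normalized to three housekeeping genes after 48 h chemical exposure of HepaRG cells. Dosing used an 8-point half-log series with a 100 uM top concentration in 0.5% DMSO, tested in duplicate; both directions were fitted versus vehicle.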

Read-out in assay [3]: Cytochrome P450 3A7 (Homo sapiens) (UniProt P24462)
As to the kind of experiment: LTEA_HepaRG_CYP3A7: Life Technologies and Expression Analysis (LTEA) Assay for CYP3A7 using HepaRG (AID 2283492). A digest of the protocol: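 Human HepaRG liver cells, 48 h post-plating, switched to serum-free induction medium and exposed in duplicate for 48 h. Dosing: 100 uM top, half-log dilutions, 8 points, 0.5% DMSO vehicle. Read-out: CYP3A7 mRNA, gain or loss fitted against DMSO baseline.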

Read-out in another assay: CYP3A5 (gene 1577)
As to the kind of experiment: LTEA_HepaRG_CYP3A5: Life Technologies and Expression Analysis (LTEA) Assay for CYP3A5 using HepaRG (AID 2283493). A digest of the protocol: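 Readout was CYP3A5 mRNA by qRT-PCR. HepaRG cultures were exposed for 48 h in serum-free induction medium to chemicals at up to 100 uM, and responses were fitted in both directions relative to DMSO vehicle.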

Read-out in assay [4]: Fatty Acid-Binding Protein 1 (FABP1), FABP1 (gene 2168)
Nature of the assay: LTEA_HepaRG_FABP1: Life Technologies and Expression Analysis (LTEA) Assay for Fatty Acid-Binding Protein 1 (FABP1) using HepaRG (AID 2283494). A digest of the protocol: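 qRT-PCR readout of FABP1 transcript (normalized to three housekeeping genes) after 48 h chemical exposure of HepaRG cells; eight concentrations, half-log steps, max 100 uM, 0.5% DMSO vehicle; gain or loss fitted relative to DMSO baseline.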

Read-out in assay [5]: Cytochrome P450 4A22 (Homo sapiens) (UniProt Q5TCH4)
As to the kind of experiment: LTEA_HepaRG_CYP4A22: Life Technologies and Expression Analysis (LTEA) Assay for Cytochrome P450 4A22 (CYP4A22) using HepaRG (AID 2283495). A digest of the protocol:
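Readout is CYP4A22 transcript induction or loss, quantified by qRT-PCR and normalized to ACTB, GAPDH and POLR2A. Human HepaRG cells receive test chemicals for 48 h at eight half-log concentrations from 100 uM in 0.5% DMSO.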

Read-out in assay [6]: Cytochrome P450 7A1 (Homo sapiens) (UniProt P22680)
As to the kind of experiment: LTEA_HepaRG_CYP7A1: Life Technologies and Expression Analysis (LTEA) Assay for Cytochrome P450 7A1 (CYP7A1) using HepaRG (AID 2283496). A digest of the protocol:
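Using 0.5% DMSO as vehicle and baseline, chemicals were tested in duplicate over an 8-point range from 100 uM on HepaRG cells for 48 h; qRT-PCR signals were normalised to ACTB, GAPDH and POLR2A.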

Read-out in assay [7]: Glutathione S-Transferase (GSTA2), GSTA2 (gene 2939)
Nature of the assay: LTEA_HepaRG_GSTA2: Life Technologies and Expression Analysis (LTEA) Assay for Glutathione S-Transferase (GSTA2) using HepaRG (AID 2283497). A digest of the protocol:
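qRT-PCR readout of GSTA2 transcript, normalized to three housekeeping genes, fitted bidirectionally against 0.5% DMSO baseline. Differentiated HepaRG cells received compound for 48 h at 8 concentrations (top 100 uM, half-log steps).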

Read-out in assay [8]: Glutamate-cysteine ligase catalytic (GCLC), GCLC (gene 2729)
As to the kind of experiment: LTEA_HepaRG_GCLC: Life Technologies and Expression Analysis (LTEA) Assay for Glutamate-cysteine ligase catalytic (GCLC) using HepaRG (AID 2283498). The procedure, abridged:
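HepaRG, 48 h exposure, 8-pt half-log series from 100 uM, 0.5% DMSO vehicle; TaqMan qRT-PCR for GCLC mRNA, housekeeping-normalized; bidirectional curve fit vs DMSO baseline.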

Read-out in assay [9]: Glutamate-cysteine ligase regulatory (GCLM), GCLM (gene 2730)
As to the kind of experiment: LTEA_HepaRG_GCLM: Life Technologies and Expression Analysis (LTEA) Assay for Glutamate-cysteine ligase regulatory (GCLM) using HepaRG (AID 2283500). The procedure, abridged:
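In this multiplexed HepaRG gene-expression assay, GCLM mRNA change after 48 h treatment (8 concentrations, max 100 uM) was scored against DMSO by bidirectional curve fitting.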

Read-out in assay [10]: Glutathione S-transferase M3 (GSTM3), GSTM3 (gene 2947)
As to the kind of experiment: LTEA_HepaRG_GSTM3: Life Technologies and Expression Analysis (LTEA) Assay for Glutathione S-transferase M3 (GSTM3) using HepaRG (AID 2283501). A digest of the protocol:
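HepaRG, plated 48 h, then serum-free induction medium; test chemical 48 h, duplicate; 100 uM top, half-log x8, 0.5% DMSO. Read-out: GSTM3 mRNA (TaqMan qRT-PCR, Fluidigm array). Bidirectional fit vs DMSO.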

Read-out in assay [11]: Heat shock 70 kDa protein 1 (HSPA1A), gene 3303
Nature of the assay: LTEA_HepaRG_HSPA1A: Life Technologies and Expression Analysis (LTEA) Assay for Heat shock 70 kDa protein 1 (HSPA1A) using HepaRG (AID 2283502). A digest of the protocol:
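An oxidative-stress marker readout: HepaRG cells treated 48 h in duplicate with an eight-point series (highest 100 uM) had HSPA1A mRNA quantified by TaqMan qRT-PCR. Activity was fitted in both directions using 0.5% DMSO as baseline.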

Read-out in assay [12]: Hypoxia-inducible factor 1-alpha (Homo sapiens) (UniProt Q16665)
Nature of the assay: LTEA_HepaRG_HIF1A: Life Technologies and Expression Analysis (LTEA) Assay for Hypoxia-inducible factor 1 (HIF1A) Trancription factor using HepaRG (AID 2283503).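 Note: HIF1A transcript by TaqMan qRT-PCR normalized to ACTB GAPDH and POLR2A.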 The procedure, abridged:
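Gain- or loss-of-signal HIF1A mRNA changes are fitted against a DMSO baseline. HepaRG cultures receive eight concentrations, highest 100 uM, for 48 h in serum-free induction medium with 0.5% DMSO.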

Read-out in assay [13]: 3-Hydroxy-3-Methylglutaryl-CoA Synthase 2 (HMGCS2), HMGCS2 (gene 3158)
As to the kind of experiment: LTEA_HepaRG_HMGCS2: Life Technologies and Expression Analysis (LTEA) Assay for 3-Hydroxy-3-Methylglutaryl-CoA Synthase 2 (HMGCS2) using HepaRG (AID 2283504). A digest of the protocol: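 HepaRG, plated 48 h then switched to serum-free induction media; cmpd 8-pt, max 100 uM, 1/2-log, 0.5% DMSO, n=2, 48 h. HMGCS2 mRNA by Fluidigm TaqMan qRT-PCR, ACTB/GAPDH/POLR2A norm; bidirectional fit vs DMSO.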

Read-out in a further assay: HGF (gene 3082)
As to the kind of experiment: LTEA_HepaRG_HGF: Life Technologies and Expression Analysis (LTEA) Assay for Hepatocyte Growth Facto (HGF) using HepaRG (AID 2283505). A digest of the protocol: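 Read-out is HGF transcript level by qRT-PCR, normalized to three housekeeping genes, fitted bidirectionally against 0.5% DMSO vehicle. Human HepaRG cells received test chemicals for 48 h at up to 100 uM.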

Read-out in assay [14]: Insulin Like Growth Factor 1 (IGF1), IGF1 (gene 3479)
As to the kind of experiment: LTEA_HepaRG_IGF1: Life Technologies and Expression Analysis (LTEA) Assay for Insulin Like Growth Factor 1 (IGF1) using HepaRG (AID 2283506). A digest of the protocol:
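Endpoint: IGF1 mRNA change by qRT-PCR, housekeeping-normalized, fitted bidirectionally relative to 0.5% DMSO vehicle. Human HepaRG cells were treated 48 h in serum-free induction medium, eight half-log concentrations topping at 100 uM.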

Read-out in assay [15]: Intercellular Adhesion Molecule 1 (ICAM1), ICAM1 (gene 3383)
Nature of the assay: LTEA_HepaRG_ICAM1: Life Technologies and Expression Analysis (LTEA) Assay for Intercellular Adhesion Molecule 1 (ICAM1) using HepaRG (AID 2283507). A digest of the protocol:
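Readout is qRT-PCR mRNA level, normalized to three housekeeping genes and fitted bidirectionally against 0.5% DMSO vehicle. Human HepaRG cultures received compound for 48 h, top concentration 100 uM with half-log dilutions.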

Read-out in assay [16]: Interleukin 6 (IL6), IL6 (gene 3569)
Nature of the assay: LTEA_HepaRG_IL6: Life Technologies and Expression Analysis (LTEA) Assay for Interleukin 6 (IL6) using HepaRG (AID 2283509). The procedure, abridged:
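qRT-PCR read-out of IL6 transcript, normalized to three housekeeping genes, after 48 h chemical exposure of HepaRG cells; 8-point half-log series, top 100 uM, 0.5% DMSO vehicle. Bidirectional curve fitting against DMSO baseline.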

Read-out in assay [17]: growth arrest and DNA damage 45 (GADD45G), GADD45G (gene 10912)
Nature of the assay: LTEA_HepaRG_GADD45G: Life Technologies and Expression Analysis (LTEA) Assay for growth arrest and DNA damage 45 (GADD45G) using HepaRG (AID 2283499). A digest of the protocol:
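Gain or loss of GADD45G mRNA, quantified by TaqMan qRT-PCR against three housekeeping genes, is fitted in both directions relative to 0.5% DMSO. Human HepaRG cultures receive test chemical for 48 h at up to 100 uM.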

Sequence of Hypoxia-inducible factor 1-alpha (Homo sapiens) (Q16665 whole entry, looked up): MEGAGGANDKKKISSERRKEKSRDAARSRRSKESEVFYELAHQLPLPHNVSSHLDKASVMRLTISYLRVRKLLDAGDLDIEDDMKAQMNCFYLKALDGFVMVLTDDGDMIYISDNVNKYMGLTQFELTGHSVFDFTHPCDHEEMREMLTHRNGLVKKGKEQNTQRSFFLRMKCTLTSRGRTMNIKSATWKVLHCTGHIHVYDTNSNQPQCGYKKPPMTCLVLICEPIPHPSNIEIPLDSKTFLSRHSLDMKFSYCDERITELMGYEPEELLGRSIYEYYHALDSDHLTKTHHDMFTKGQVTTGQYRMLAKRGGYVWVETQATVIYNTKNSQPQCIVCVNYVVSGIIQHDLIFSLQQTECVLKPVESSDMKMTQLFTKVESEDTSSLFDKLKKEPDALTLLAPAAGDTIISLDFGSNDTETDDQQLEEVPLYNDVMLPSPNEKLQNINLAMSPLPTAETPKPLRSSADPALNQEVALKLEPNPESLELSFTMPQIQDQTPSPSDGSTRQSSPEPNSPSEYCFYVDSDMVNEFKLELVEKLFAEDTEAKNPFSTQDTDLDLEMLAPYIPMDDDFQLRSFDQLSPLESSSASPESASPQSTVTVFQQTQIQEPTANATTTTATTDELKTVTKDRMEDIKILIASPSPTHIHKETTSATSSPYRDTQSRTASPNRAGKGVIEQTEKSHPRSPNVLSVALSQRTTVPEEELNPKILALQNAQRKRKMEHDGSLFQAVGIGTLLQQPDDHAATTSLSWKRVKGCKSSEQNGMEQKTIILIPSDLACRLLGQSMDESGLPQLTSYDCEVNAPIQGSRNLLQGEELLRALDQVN
Sequence of Cytochrome P450 3A7 (Homo sapiens) (P24462 whole entry, looked up): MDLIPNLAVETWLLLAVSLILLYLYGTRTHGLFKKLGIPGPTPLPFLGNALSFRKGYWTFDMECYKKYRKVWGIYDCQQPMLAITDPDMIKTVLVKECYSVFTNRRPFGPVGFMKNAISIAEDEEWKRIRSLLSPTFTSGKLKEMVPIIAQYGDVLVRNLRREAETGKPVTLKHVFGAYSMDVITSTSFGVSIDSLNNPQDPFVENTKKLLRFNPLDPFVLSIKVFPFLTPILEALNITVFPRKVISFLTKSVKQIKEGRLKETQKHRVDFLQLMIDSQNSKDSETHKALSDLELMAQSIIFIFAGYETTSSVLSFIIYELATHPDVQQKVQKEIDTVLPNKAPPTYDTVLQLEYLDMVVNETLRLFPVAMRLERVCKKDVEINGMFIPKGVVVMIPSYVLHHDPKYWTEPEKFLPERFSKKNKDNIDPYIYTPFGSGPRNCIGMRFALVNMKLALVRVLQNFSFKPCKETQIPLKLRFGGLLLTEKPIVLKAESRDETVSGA

Take `COc1nn(CSP(=S)(OC)OC)c(=O)s1`: the call (in assay [1]; in [2]; in [3]; with CYP3A5 (gene 1577); in [4]; in assay [5]) was inactive. Besides, the compound was called inactive in [6], in assay [7], in assay [8], in assay [9], in [10] and in assay [11]. Also, the call (in assay [12]; in assay [13]; with HGF (gene 3082); in assay [14]; in assay [15]; in assay [16]) was inactive.

For `O=S1OCC2C(CO1)C1(Cl)C(Cl)=C(Cl)C2(Cl)C1(Cl)Cl` (configuration not stated), the result (in assay [1]; in assay [2]; in the assay with CYP3A5 (gene 1577); in assay [8]; in assay [10]; in assay [11]) was inactive. Further, the compound was classed as inactive (in [12]; with HGF (gene 3082); in [15]; in [16]). Moreover, the AC50 in assay [3] was 50 µM (active); in assay [4] it was 43.6 µM (active); in [5], 60.4 µM (active); in assay [6], 40.4 µM (active); in assay [7], 79.7 µM (active); in assay [9] it was 50 µM (active). Also, the AC50 in [13] was 77.3 µM (active); in assay [14], 42.2 µM (active).

For the compound `COP(=S)(OC)Oc1ccc(SC)c(C)c1`, the compound was called inactive (in assay [1]; in assay [2]; with CYP3A5 (gene 1577); in assay [4]; in assay [5]; in assay [6]). Moreover, the compound was called inactive in [7], in assay [8], in assay [10], in [11], in assay [12] and in assay [13]. Also, the compound was called inactive (with HGF (gene 3082); in assay [14]; in assay [15]; in assay [16]). In addition, the AC50 in assay [9] is 0.244 µM (active).

Regarding `COP(=S)(OC)Oc1ccc([N+](=O)[O-])cc1`, the compound was called inactive (in assay [1]; in assay [2]; in assay [3]; with CYP3A5 (gene 1577); in assay [4]; in assay [5]). In addition, the compound was called inactive in assay [6], in assay [7], in [8], in assay [9], in [10] and in [11]. In addition, the compound was classed as inactive (in assay [12]; in [13]; in the assay with HGF (gene 3082); in assay [14]; in assay [15]; in assay [16]).

Consider `O=[N+]([O-])/N=C1\NCCN1Cc1ccc(Cl)nc1`, for which the compound was called inactive (in [1]; in assay [2]; in [3]; with CYP3A5 (gene 1577); in assay [5]; in assay [9]). The result (in assay [10]; in assay [12]; in the assay with HGF (gene 3082); in assay [15]; in assay [16]) was inactive. Further, the AC50 in assay [4] was 36 µM (active); in assay [6], 34.1 µM (active); in [7], 39.9 µM (active); in assay [8] it was 24.6 µM (active); in assay [11], 25 µM (active); in [13] it was 33.9 µM (active). Also, in assay [14], the AC50 was 23 µM (active).

Turning to `COP(=O)(OC)OC=C(Cl)Cl`, the call (in assay [1]; in assay [2]; in [3]; with CYP3A5 (gene 1577); in [5]; in assay [6]) was inactive. In addition, the result in assay [7], in [8], in assay [17], in assay [9], in assay [10] and in assay [11] was inactive. Moreover, the compound was classed as inactive (in [12]; in [13]; with HGF (gene 3082); in assay [14]; in [15]; in assay [16]).

Usually AC50 stands for the concentration giving half of the maximal activity seen.
